Measurements taken from PubChem BioAssay (NCI).
This is part of a sample that, as a whole, favours compounds with a hit. Of some 79,000 tested, about 15% had one in any assay. The source made the active and inactive calls. Cut-off read from the data, not from the text of the source: active = growth inhibition above about 70%; inactive = the rest. Where a SMILES comes first, the peptide text is derived from it. The star is where a group is joined. Boc = CC(C)(C)OC(=O)*

Key:
[1] = NCI Yeast Anticancer Drug Screen. Data for the rad50 strain (AID 155);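 note: 0% = growth of vehicle-only cultures of the same strain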; conditions: S. cerevisiae rad50 strain growth inhibition; at 50.0 µM; hits give high values
Method in brief: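 Genetically altered yeast (DNA repair pathway); compound treatment; growth inhibition vs vehicle ctrl.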

[2] = NCI Yeast Anticancer Drug Screen. Data for the mec2-1 strain (AID 157); conditions: S. cerevisiae mec2-1 strain, at 50.0 µM, hits give high values
Method in brief: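 Using mec2-1 yeast: add compound, measure growth, express inhibition versus vehicle-treated cultures.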

[3] = NCI Yeast Anticancer Drug Screen. Data for the sgs1 mgt1 strain (AID 161);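 note: 0% = growth of cultures given vehicle only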; conditions: S. cerevisiae sgs1 mgt1 strain, at 50.0 µM, hits give high values
Method in brief: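 Yeast cells carrying a defined DNA-repair defect were exposed to test compounds. Growth inhibition was measured relative to vehicle-treated controls.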

[4] = NCI Yeast Anticancer Drug Screen. Data for the cln2 rad14 strain (AID 165);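 note: 0% = growth equal to vehicle treated cultures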; conditions: S. cerevisiae cln2 rad14 strain, at 50.0 µM, hits give high values
Method in brief: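 Yeast strain cln2 rad14, bearing defects in cell cycle control and DNA repair, serves as the test system; values reflect growth inhibition compared with vehicle.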

[5] = NCI Yeast Anticancer Drug Screen. Data for the bub3 strain (AID 167); conditions: S. cerevisiae bub3 mutant strain, at 50.0 µM, hits give high values
Method in brief: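 Yeast carrying a defined mutation is treated with each compound, and growth is compared with that of vehicle-exposed cells to give inhibition.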

[6] = NCI Yeast Anticancer Drug Screen. Data for the mlh1 rad18 strain (AID 175); conditions: S. cerevisiae mlh1 rad18 strain growth inhibition; at 50.0 µM; hits give high values
Method in brief: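 Steps: expose repair-defective yeast to compound; measure growth; express inhibition against vehicle-treated controls.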

Measured: growth inhibition

CC(=O)OC1CC(OC(C)=O)C(OC(C)=O)C(C)O1 (configuration not stated)
inactive: [1] 1.15% | [2] 17.9% | [3] 4.7% | [4] -15.7% | [5] -1.85% | [6] 5.45%

C=C1CN2CCc3c([nH]c4ccccc34)C2CC1CC(=O)N(C)C (configuration not stated)
inactive: [1] -33.5% | [2] -26.7% | [3] -24.4% | [4] -1.15% | [5] -32% | [6] -9.65%

COc1ccc(Cl)cc1NC(=O)c1cccc([N+](=O)[O-])c1O
inactive: [1] -14.9% | [2] 8.95% | [3] 1.75% | [4] -8.55% | [5] 8.65% | [6] -78.4%

O=c1[nH]c(=O)n(C2OC(CO)C(O)C2O)cc1NN=NCc1ccccc1 (configuration not stated)
inactive: [1] -10.1% | [2] -13.7% | [3] -11.2% | [4] 4.9% | [5] -4.5% | [6] -10.9%

N#Cc1ccccc1Br
inactive: [1] 21.4% | [2] -19.8% | [3] 21.1% | [4] 11.8% | [5] 11.8% | [6] 29.8%

CC(C(=O)O)c1ncnn1-c1ccccc1 (configuration not stated)
inactive: [1] -3.35% | [2] 41% | [3] 6.45% | [4] 4.85% | [5] 10.6% | [6] 2.65%

COc1ccc(Cc2ccccc2C(=O)c2ccc(OC)cc2)cc1
inactive: [1] -14.7% | [2] -13.8% | [3] 0.05% | [4] -4.65% | [5] 4.6% | [6] -14.8%

Oc1ccc2c(c1)CCC2
inactive: [1] 25% | [2] -1.95% | [3] -1.3% | [4] 8% | [5] -10.8% | [6] -19.6%

O=[N+]([O-])c1ccc(CCCCCc2ccccc2)cc1
inactive: [1] -6.15% | [2] -17.6% | [3] 0.6% | [4] -75.2% | [5] 4.5% | [6] -21.4%

O=C(N=Nc1c(O)[nH]c2ccc(Br)cc12)c1ccco1
inactive: [1] 24.2% | [2] 28.8% | [3] 43.2% | [4] 14.7% | [5] 43.2% | [6] 43%

O=C(O)c1ccc(/C=N\N(CCO)C2=NCCN2)cc1
inactive: [1] 0% | [2] -4% | [3] -23.8% | [4] -31.5% | [5] -0.35% | [6] 6.4%

CN(C)C(CO)(CO)CO
inactive: [1] 15.3% | [2] -7.5% | [3] 3% | [4] -0.75% | [5] 3.3% | [6] 2.3%

OCC1C2C=CC(O2)[C@H]1CO (some centres not stated)
inactive: [1] 1.65% | [2] -3.75% | [3] -11.8% | [4] -27.9% | [5] -24.9% | [6] -6.95%

CC(=O)NC1C(OCc2ccccc2)OC(COC(=O)CCCCCCCCCCNc2ccc([N+](=O)[O-])c3[nH]c4ccccc4c(=O)c23)C(O)C1OC(C)C(=O)NC(C)C(=O)NC(CCC(N)=O)C(=O)OCc1ccccc1 (configuration not stated)
inactive: [1] 30.7% | [2] 9.8% | [3] -3.3% | [4] 14.4% | [5] 6.15% | [6] 12.9%

CN1CCN(C2CCCc3ccccc3C2=O)CC1 (configuration not stated)
inactive: [1] 21.9% | [2] -10.6% | [3] 4.75% | [4] -36% | [5] -15.5% | [6] 13.4%

Cc1ncnc(N)c1N
inactive: [1] 18.3% | [2] 14.2% | [3] 8.95% | [4] 26.1% | [5] 18.1% | [6] 2.8%

CCCc1[nH]nc(CCC(=O)N(Cc2ccccc2)Cc2ccccc2)c1CC
inactive: [1] -6.65% | [2] -26.4% | [3] 11.6% | [4] 2.3% | [5] -7.9% | [6] -18.1%

COC1OC(C(C)O)C(O)C(O)C1O (configuration not stated)
inactive: [1] 23.6% | [2] 19% | [3] 10.2% | [4] 14.9% | [5] 4.65% | [6] 1.5%

C/C(=C\O[Si](C)(C)C)c1ccccc1
inactive: [1] 37.6% | [2] 23.9% | [3] 12.4% | [4] 7.6% | [5] -11.2% | [6] 41.1%

CN(CCc1ccccn1)/[N+]([O-])=N/O (tested in a mixture with another compound)
inactive: [1] -30.8% | [2] -36.9% | [3] 4.15% | [4] 11.2% | [5] -3.35% | [6] -4.65%

CCN(CC)CCOc1ccccc1C(C)C
inactive: [1] 14.6% | [2] 7.5% | [3] 17.1% | [4] 19.5% | [5] 4% | [6] 25.1%

COc1ccc2ccc3c4c(c(=O)[nH]c3c2n1)CCC4
inactive: [1] 44% | [2] 28.8% | [3] 33.7% | [4] 2.55% | [5] 9.95% | [6] 30.9%

CCOC(=O)CCC(NC(=O)c1ccc(NC)c([N+](=O)[O-])c1)C(=O)OCC (configuration not stated)
inactive: [1] 58.9% | [2] -1.9% | [3] 11.4% | [4] 18.8% | [5] 4% | [6] 0.8%

CC(C)NCCN
inactive: [1] 17.4% | [2] 0.3% | [3] 18.8% | [4] 11.3% | [5] 12.7% | [6] 23.4%

CC(C)SC(=O)C[Si](C)(C)C
inactive: [1] -5.8% | [2] 6.95% | [3] -2.9% | [4] -16.1% | [5] 26.7% | [6] -1.65%

C=CCOc1cc2c(cc1C(C)c1ccc(OC)c(OC)c1)OCO2 (configuration not stated)
inactive: [1] 32.9% | [2] -3.2% | [3] 17.3% | [4] 18.4% | [5] 6.25% | [6] 49.2%

CC1=C(C)C(N(C)C)CS(=O)(=O)O1 (configuration not stated)
inactive: [1] 6.35% | [2] -18.4% | [3] -0.7% | [4] -47% | [5] -11.2% | [6] -7.9%

CS(=O)c1ccc(/C=C2/C=Cc3ccccc32)cc1 (configuration not stated)
inactive: [1] 32.8% | [2] 27.3% | [3] 30.5% | [4] 22.1% | [5] 48.7% | [6] 36%

CCCCCCCCCCCC(=O)NC(=S)Nc1ccc(N(C)C(C)=O)cc1
active: [1] 90.5% | [2] 92.8% | [3] 92.5% | [4] 87.6% | [5] 90% | [6] 91.9%

CSc1nc(N)c(N=Nc2ccc(S(=O)(=O)Nc3cc(C)nc(C)n3)cc2)c(=O)[nH]1
inactive: [1] 17.4% | [2] 15.6% | [3] -10.6% | [4] -0.2% | [5] 2.1% | [6] -3.3%

CC(=O)OCC1OC(n2c3c(c(-c4ccc(Cl)cc4)c(C#N)c2=S)C(=O)CC(C)(C)C3)C(OC(C)=O)C(OC(C)=O)C1OC(C)=O (configuration not stated)
inactive: [1] 16.1% | [2] -10.9% | [3] 12.6% | [4] -5.25% | [5] 23.4% | [6] -37.5%

O=C1CCC2(c3ccccc3)Nc3ncccc3N12 (configuration not stated)
inactive: [1] 33% | [2] 2.8% | [3] 6.6% | [4] 3.85% | [5] 23% | [6] 27.8%

CCCC(C)CCCC(=O)c1ccc2cc(OC)ccc2c1 (configuration not stated)
inactive: [1] -34.2% | [2] -16.8% | [3] -14.5% | [4] -33.3% | [5] -2% | [6] -29.9%

O=C1CN(c2ccccc2)CC(=O)N2C(c3ccccc3)CCCN12 (configuration not stated)
inactive: [1] 22.3% | [2] 1.65% | [3] -6.05% | [4] 26.2% | [5] 24.4% | [6] 3.35%

CN(C)N=Nc1ccc(Cl)cc1
inactive: [1] -5.15% | [2] 21.9% | [3] 16.6% | [4] -56.6% | [5] 35% | [6] 8.3%

COC(=O)CC1C(=O)OC23CCC1C2(C)CCC1C3CCC2CC(OC(C)=O)CCC21C (configuration not stated)
active: [1] 87.4% | [2] 89.3% | [3] 90.5% | [4] 82% | [5] 87.5% | [6] 87.9%

C[S+](C)CCOC(=O)C(=[N+]=[N-])c1ccc([N+](=O)[O-])cc1
inactive: [1] 32.5% | [2] 9.8% | [3] 44.3% | [4] 25.8% | [5] 9.9% | [6] 59.4%

NC(=O)N/N=C/c1c(Cl)cccc1Cl
inactive: [1] 15.9% | [2] 17.2% | [3] 1.4% | [4] -10.7% | [5] -27.6% | [6] 31.5%

OC(C1COCO1)C1OCOC1C1COCO1 (configuration not stated)
inactive: [1] 21.6% | [2] 9.45% | [3] 3.2% | [4] 3.55% | [5] -11.2% | [6] 6.15%

O=CNc1ccccc1O
inactive: [1] -2.55% | [2] -17.5% | [3] -25% | [4] 19.9% | [5] -14.3% | [6] 14.9%

CC(C)/C=C1\CCC(CN(C)C)C1=O (configuration not stated)
inactive: [1] 30.4% | [2] 56.1% | [3] 68.8% | [4] 31.4%
active: [5] 75% | [6] 85.8%

COC(=O)C(Cc1c[nH]c2ccccc12)NC(=O)C(Cc1c[nH]c2ccccc12)NC(=O)C(Cc1c[nH]c2ccccc12)NC(=O)C(Cc1c[nH]c2ccccc12)NC(=O)OC(C)(C)C (configuration not stated) (Boc-WWWW-OMe; configuration not given here)
inactive: [1] 3.35% | [2] -4.65% | [3] -2.05% | [4] 23.4% | [5] 4.65% | [6] 6.2%
